# Source: PubChem BioAssay
# USP17 block: human USP17-like deubiquitinase inhibition | purified USP17, Ub-rhodamine cleavage fluorescence, 3 h | inhibition, % at 50 µM | actives 6.5% (n = 47,000) | AID 1645855
# USP30 inh: blocks human USP30 ubiquitin-rhodamine cleavage; actives 5.3% (n = 47,000); AID 1645860; purified USP30, Ub-rhodamine cleavage fluorescence; inhibition, % at 25 µM
# Target sequence (Q70CQ3 whole entry, looked up): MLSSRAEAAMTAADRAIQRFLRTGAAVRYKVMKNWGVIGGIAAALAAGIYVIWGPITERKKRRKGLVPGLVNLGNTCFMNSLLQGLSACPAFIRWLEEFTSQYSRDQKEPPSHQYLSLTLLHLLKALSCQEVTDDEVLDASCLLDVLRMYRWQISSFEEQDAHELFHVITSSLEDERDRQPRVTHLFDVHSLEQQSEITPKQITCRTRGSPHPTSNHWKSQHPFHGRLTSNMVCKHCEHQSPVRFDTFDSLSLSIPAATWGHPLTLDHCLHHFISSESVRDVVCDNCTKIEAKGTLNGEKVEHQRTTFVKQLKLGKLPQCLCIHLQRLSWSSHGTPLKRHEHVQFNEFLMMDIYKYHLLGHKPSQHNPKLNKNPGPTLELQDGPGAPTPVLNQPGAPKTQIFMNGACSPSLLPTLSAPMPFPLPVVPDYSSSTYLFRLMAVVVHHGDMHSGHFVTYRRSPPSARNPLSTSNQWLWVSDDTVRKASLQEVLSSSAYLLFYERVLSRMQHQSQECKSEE
# USP28 block: blocks human USP28 ubiquitin-rhodamine cleavage; Q96RU2; purified USP28, Ub-rhodamine cleavage fluorescence, 30 min; inhibition, % at 25 µM; actives 3% (n = 47,000)
# Hits are given with their value; . = inactive; / = no result given. Only some compounds are listed: those with a hit (about 11% of all), similar ones and a draw of the others. No stated cut-off is given here; in the data, active means inhibition above about 30%; inactive means the rest.
SMILES,USP17 block,USP30 inh,USP28 block
CC(=O)N1CCCCCC1C1CCN(Cc2ccc([N+](=O)[O-])cc2)CC1 (stereo unspecified),.,.,.
COc1ccc(NC(=O)c2nnn(-c3ccccc3C)c2C)cc1OC,.,.,72
COc1ccc(N2CCn3c(SCC(=O)Nc4cc(C)cc(C)c4)nnc32)cc1,/,35,.
Cc1ccccc1-c1nc2c3c(C)c(C)n(-c4cccnc4)c3ncn2n1,.,.,.
Cc1ccc(-c2cc3c(=O)n(Cc4noc(CN5CCC(C)CC5)n4)ccn3n2)cc1,.,38,.
CCN(C(=O)c1nc(N2CCOCC2)c2cnn(C)c2n1)c1ccccc1,.,.,.
Cc1cccc(N2CCN(S(=O)(=O)c3cc(-c4nnc(C)o4)co3)CC2)c1,.,.,.
O=c1c2ccccc2c(-c2nc(-c3cccnc3)no2)cn1-c1ccc(Cl)cc1,.,38,.
CCn1c(SCc2nc(-c3ccccc3)no2)nnc1-c1ccc2c(c1)OCCO2,.,.,.
Cc1cc(=O)n(CC(=O)NCc2ccccc2)c(N2CCCCC2)n1,.,.,.
CCc1cccc(NC(=O)N2CCC(c3nc(C(=O)N4CCOCC4)c(C)o3)CC2)c1,.,.,.
Cc1ccc(N2CC(c3nc(-c4ccc5oc(C)nc5c4)no3)CC2=O)cc1 (stereo unspecified),.,.,.
CC(=O)Nc1ccc(S(=O)(=O)NCCc2cn3ccccc3n2)cc1,.,.,.
CNc1cc(C2CCCN2S(=O)(=O)N2CCOCC2)ccn1 (stereo unspecified),.,.,.
Cc1ccc(Cl)cc1-n1nnc(C(=O)Nc2ccccc2)c1C,.,.,.
Cc1sc(NC(=O)C2(c3ccc(Cl)cc3)CCC2)nc1-c1ccc2c(c1)CCN2S(=O)(=O)c1ccccc1,.,.,.
Cc1cc(NC(=O)CN2CCCN(S(=O)(=O)c3ccc(F)cc3)CC2)ccc1Br,35,38,.
CCOC(=O)N1CCN(S(=O)(=O)c2ccc(C(=O)Nc3ccc(OCC)cc3)cc2)CC1,.,.,.
CCn1c(=O)n(CC(=O)c2ccc(F)cc2F)c2c(C(N)=O)nc(-c3ccco3)nc21,.,.,.
O=C1NC2(CCN(C(=O)Cc3ccccc3Cl)CC2)Nc2ccccc21,.,.,.
CC(C)CCNC(=O)c1ccc2ccnc(N3CCN(c4ccccc4)CC3)c2c1,.,.,.
Cc1ccc(-n2nnc(C(=O)Nc3ccccc3F)c2C)cc1C,56,/,/
Fc1ccc(Oc2nc(CN3CCOCC3)nc3sc4c(c23)CCCC4)c(Cl)c1,.,.,58
O=C(CSc1ncccc1C(=O)N1CCC(Cc2ccccc2)CC1)Nc1ccc(Cl)cc1,.,.,.
CCOc1cc2[nH]c(=O)n(Cc3cccnc3)c(=O)c2cc1OCC,.,32.9,.
SMILES,USP17 block,USP30 inh,USP28 block
CCCc1c(C(=O)O)c(O[C@H]2O[C@H](C)[C@@H](OC)[C@H](OC)[C@@H]2OC)cc2cc3c(c(O)c12)C(=O)c1c(O)cc(O[C@@H]2O[C@@H](C)[C@H](O[C@H]4O[C@H](C)[C@@H](OC)[C@H](OC)[C@@H]4O)[C@@H](OC)[C@H]2O)cc1C3=O,55,.,.
COc1ccc(CN2C[C@@H]3OCC(=O)N(Cc4nccn4C)[C@@H]3C2)cc1,.,.,.
O=C(Nc1cnc(N2CCCCC2)nc1)c1cc(F)cc(F)c1,.,.,.
Cc1cccc2c(=O)n(C3CCN(S(=O)(=O)c4ccccc4)CC3)cnc12,44,.,.
COc1ccc(CNC(=O)CN2C(=O)c3cccc4cccc2c34)cc1,46,.,.
Cn1c(=O)cc(C(=O)Nc2cc(Cl)ccc2Cl)[nH]c1=O,.,.,.
CC(NC(=O)c1ccccc1)c1nc2ccccc2n1CC(=O)NC1CCCCC1 (stereo unspecified),39,39,.
CC(C)(C)c1cc(C(=O)N2CCOC(c3cnccn3)C2)n[nH]1 (stereo unspecified),.,.,.
CCCc1cc(C2CCCN2C(=O)Nc2ccc(C)cc2)no1 (stereo unspecified),.,.,.
CC1CCCCC1NCC(=O)NC(c1ccccc1)c1ccccc1 (stereo unspecified),.,32,.
CCCc1cc2c(cc1NC(=O)Cc1ccc(F)cc1)OCO2,.,.,.
CC(=O)c1ccc(NC(=O)CC2C(=O)Nc3nc4ccccc4n32)cc1 (stereo unspecified),75,.,.
CCOc1ccc(C2C=C(C(=O)O)NC(=O)N2)cc1 (stereo unspecified),.,.,.
CCc1nccn1-c1cccc(C2CCCN(S(=O)(=O)N(C)C)C2)n1 (stereo unspecified),.,.,.
O=C(Nc1ccc(NC(=O)C(c2ccccc2)c2ccccc2)cc1)c1cccs1,.,.,.
COc1cc(C)cc2c1C(=O)c1c(cc(O)c(Cl)c1O)C2=O,74,.,80
COc1ccc(CC(=O)NCC(=O)N2CCC3(CC2)NCCc2[nH]cnc23)cc1,.,.,.
O=C(Cc1nnc(-c2cnccn2)o1)Nc1ccc(F)c(Cl)c1,.,.,.
CCc1cc(=O)n(CC(=O)Nc2ccc3c(c2)OCCO3)c2c1c(C)nn2-c1ccc(C)cc1,31,32,.
Cn1cc2c(n1)c(=O)n(Cc1ccc(F)cc1)c(=O)n2CC(=O)Nc1ccccc1F,42,.,.
COc1ccc2cc3c(nc2c1)OC(=O)N(Cc1ccc(F)cc1)C3,.,.,.
COc1cc(C(=O)NCc2noc(Cc3ccccc3)n2)cc(OC)c1OC,.,.,.
O=C1NC(=N/N=C/c2ccccc2)SC1Cc1cc(C(F)(F)F)ccc1Cl (stereo unspecified),36,35,.
c1ccc(-c2onc3c2CCCC3)cc1,.,.,35
Cc1cccc(CNc2nc3nc(C)cc(=O)n3[nH]2)c1,.,.,.
SMILES,USP17 block,USP30 inh,USP28 block
CC1CN(C(=O)CCC(=O)NCc2cccc(F)c2)c2ccccc2O1 (stereo unspecified),.,.,.
COc1ccc(CC(=O)Nc2c(C)nc3sccn3c2=O)cc1,.,.,.
Cc1cccc(CNS(=O)(=O)c2ccc(-c3cc(C)no3)s2)c1,36,.,.
COc1ccc(CCNC(=O)Cn2c(=O)n(-c3ccc(CC(=O)NC4CCCC4)cc3)c(=O)c3ccccc32)cc1OC,.,.,.
Cn1nc(-c2ccccc2)c(CO)c1Sc1cccc(C(F)(F)F)c1,.,.,.
CCC(=O)Nc1nc2cc(NC(=O)Nc3cc(C)cc(C)c3)ccc2s1,.,48,.
COc1ccc(N2CC(CNS(=O)(=O)c3cc(F)ccc3F)CC2=O)cc1 (stereo unspecified),.,.,.
CC(=O)c1cccc(NC(=O)CSc2ccc(-c3ccccn3)nn2)c1,.,.,.
CCOc1ccccc1NC(=O)N1CCCN(c2ncccc2C#N)CC1,.,.,.
N#Cc1ccccc1OCc1csc(-c2ccc(F)cc2)n1,.,.,.
Cc1ccccc1NC(=O)Cn1cnc(NC(=O)c2ccccc2)n1,.,.,.
COc1ccccc1NC(=O)C1=C(C)Nc2nnnn2C1c1cccs1 (stereo unspecified),.,.,.
N#Cc1ccc(C(=O)Nc2cnc(N3CCCCCC3)nc2)cc1,53,/,/
COc1cccc(-c2nc(CC(=O)N[C@@H](Cc3c[nH]c4ccccc34)C(=O)O)cs2)c1,.,.,.
COc1ccc(C(=O)N2CCC(c3[nH]nc4nccnc34)CC2)c(OC)c1,.,.,.
CC(Nc1ncnc2c1sc1nc(N3CCOCC3)c3c(c12)CCC3)c1ccccc1 (stereo unspecified),51,.,.
C[C@@H]1Cc2cc(O)cc(O)c2C(=O)O[C@H](C)CC(=O)OC[C@@H](O)CC(=O)O[C@H](C)Cc2cc(O)cc(O)c2C(=O)O[C@H](C)CC(=O)O1,.,.,.
CC1=CC(=O)C(C2=C(O)C(=O)C(C)=CC2=O)=C(O)C1=O,94,.,46
COCCNC(=O)c1cnc(N2CCCCC2)c2ccccc12,.,.,.
